# In the library only some 3.5% were active in any assay of this set; here they are far more common.
# GPR151 activ = human GPR151 activation; Q8TDV0; PathHunter beta-arrestin GPR151 cells, luminescence; activation, % at 11.2 µM; 650,000 compounds, 1% hits; in the data active = activation above about 4.9%;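 note: 0% = median of compound wells and 100% = cells with positive control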
# FBW7 activator = human FBW7 E3 ligase activation, primary screen; AlphaScreen FBW7–phospho-cyclin E peptide binding, activator screen; Q969H0; 650,000 compounds, 0.13% hits; normalized activity (activation), % at 26.1 µM; AID 1259310; in the data active = normalized activity above about 1.9%;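 note: purified mutant Fbw7 with reduced substrate affinity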
# Target sequence (Q969H0 whole entry, looked up): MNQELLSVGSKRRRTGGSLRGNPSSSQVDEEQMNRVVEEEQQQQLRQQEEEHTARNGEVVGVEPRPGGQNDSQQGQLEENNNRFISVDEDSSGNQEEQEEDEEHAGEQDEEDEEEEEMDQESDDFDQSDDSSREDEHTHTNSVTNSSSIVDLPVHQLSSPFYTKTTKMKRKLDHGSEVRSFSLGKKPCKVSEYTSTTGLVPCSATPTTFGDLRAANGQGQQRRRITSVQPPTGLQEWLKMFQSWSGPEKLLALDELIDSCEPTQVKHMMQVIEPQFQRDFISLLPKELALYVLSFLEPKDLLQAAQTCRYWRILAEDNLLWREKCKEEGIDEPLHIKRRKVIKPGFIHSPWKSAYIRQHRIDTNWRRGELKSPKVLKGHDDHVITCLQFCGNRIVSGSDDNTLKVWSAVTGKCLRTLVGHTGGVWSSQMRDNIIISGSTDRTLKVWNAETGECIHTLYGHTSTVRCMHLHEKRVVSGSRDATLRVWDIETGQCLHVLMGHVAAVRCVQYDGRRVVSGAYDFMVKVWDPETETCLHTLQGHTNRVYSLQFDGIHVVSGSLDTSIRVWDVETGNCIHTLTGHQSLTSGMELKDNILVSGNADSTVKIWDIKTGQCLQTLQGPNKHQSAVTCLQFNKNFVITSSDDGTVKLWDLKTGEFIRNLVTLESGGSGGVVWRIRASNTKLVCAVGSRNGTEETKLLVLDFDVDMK
# TEAD-YAP inh = TEAD-YAP interaction inhibition. 640,000 compounds, 1.4% hits. AID 1259422. inhibition, % at 9.12 µM. HEK-TIYL cells, TEAD-Gal4/YAP UAS-luciferase luminescence; in the data active = inhibition above about 32%;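 note: 0% = median of test compound wells and 100% = reference inhibitor wells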
# MITF inh = human MITF inhibition, primary screen; AID 1259374; 650,000 compounds, 0.91% hits; inhibition, % at 2.6 µM; AlphaScreen MITF homodimerization, bead proximity signal; in the data active = inhibition above about 50%;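 note: 0% = vehicle wells with protein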
# * = called active by the depositor.
SMILES,GPR151 activ,FBW7 activator,TEAD-YAP inh,MITF inh
Cc1ccc(/C=C/C(=O)Nc2ccccc2F)o1,-9,0,2,4
CCOc1ccccc1OCC(=O)N/N=C(\CCC(=O)O)c1ccccc1,0,0,59*,-5
CC1=NOC(=O)/C1=C\c1cc(Br)c(O)c(Br)c1,-1,0,3,68*
CCOC(=O)CNC(=O)CSc1nnc(Cc2cccn2C)n1CCOC,-1,1,10,22
Cc1sc(NC(=O)c2cccnc2)nc1-c1ccc2c(c1)CCN2C(=O)CC(C)(C)C,-1,0,0,26
Cc1ccccc1Nc1cc(N2CCOCC2)c2noc3c2c1C(=O)c1ccccc1-3,-1,0,5,55*
Cc1ccc(NC(=O)C2(N(C)C(=O)Cc3nc(N)n[nH]3)CCCCC2)cc1,-2,0,6,47
O=C1CCCC2=C1C(c1ccc(O)c(Br)c1)C1=C(CCCC1=O)O2,0,0,45*,17
COc1ccc(COC(=O)C2=C(C)NC3=C(C(=O)CCC3)C2c2cccc(C)c2)cc1 (configuration not stated),1,0,1,7
Cc1ccccc1-c1nc2c(=O)n(C)c(=O)nc-2n(C)n1,-2,0,91*,3
c1ccc(-c2cnc3ccc(NCc4ccccn4)nn23)cc1,0,0,39*,-4
CCN1C(=O)C(=Cc2ccc(-c3cccc(C(=O)O)c3)o2)C(=O)N(CC)C1=S,-1,0,0,47
O=c1oc2cc(Br)c(O)c(Br)c2s1,0,-1,-4,59*
CCOC(=O)c1[nH]c(C)c(C(=O)N2CC(C)CC(C)C2)c1C (configuration not stated),-1,0,44*,-2
COC(=O)c1ccc(-c2csc(NC(=O)c3ccccc3NS(=O)(=O)c3ccc(C)cc3)n2)cc1,0,0,8,17
CCC(=O)N1CCN=C1SCc1cccc(Cl)c1,-1,0,-3,-5
CCOC(=O)c1ccc(OCC2c3cc(OC)c(OC)cc3CCN2C(=O)c2cccc(F)c2)cc1 (configuration not stated),-1,0,-2,2
O=[N+]([O-])c1cccc(-c2ccc(/C=N/Nc3nc4ccccc4[nH]3)o2)c1,2,0,-3,10
Cc1nc2c(C(=O)Nc3ccc(Cl)cc3)snc2c(=O)[nH]1,1,0,0,0
COc1ccccc1NC(=O)C(=O)NCCc1sc(-c2ccc(C)cc2)nc1C,0,0,-4,16
[O-][n+]1onc2cc(Cl)c(Cl)cc21,2,0,-40,3
COc1ccccc1CNS(=O)(=O)c1ccc(OC)c(Cl)c1Cl,-2,0,3,12
O=C(CSc1ccc2nnc(-c3ccncc3)n2n1)NCCc1ccccc1,0,2.0*,-2,5
O=C(Nc1nc(-c2ccccn2)cs1)c1ccc(Oc2ccccc2)cc1,-1,0,43*,0
CC(C)(C)n1nc2c(c1NC(=O)c1ccc3ccccc3c1)CS(=O)(=O)C2,0,0,0,-9
SMILES,GPR151 activ,FBW7 activator,TEAD-YAP inh,MITF inh
CCCc1cc(-c2oncc2-c2ccc3c(c2)OCCO3)c(O)cc1OC,0,0,51*,-4
CCOc1ccc(C2Oc3c(Cl)cc(Cl)cc3C=C2[N+](=O)[O-])cc1OCC (configuration not stated),0,0,64*,24
Cc1cccc(NC(=O)CSc2nsc(SCC(=O)Nc3cccc(C)c3)n2)c1,-1,0,-2,-6
COc1ccc(-c2noc(NCc3cccc(Cl)c3)n2)cc1,0,0,-4,1
COc1ccc(CCNc2nc(-c3cccs3)ncc2C)cc1,2,0,44*,10
Oc1ccc(-c2cnc3ccc(NCc4ccco4)nn23)cc1,0,0,47*,6
CSc1nc(N)nc(SCC(=O)Nc2ccc(C)cc2)c1C#N,0,0,-1,4
COc1cc(NC(=O)c2cccc(-c3ccc(C(=O)NC4CC4)cc3)n2)cc(OC)c1OC,1,0,34*,6
CN(Cc1cc([N+](=O)[O-])c2cccnc2c1O)C1CCCCC1,-2,-1,29,114*
Cc1cc(C)c2sc(NC(=O)c3cc4ccccc4o3)nc2n1,-2,0,-46,8
CC(=O)NC(=O)c1cc2ccccc2oc1=Nc1ccc(C)cc1,1,0,35*,-10
O=C(NCCOc1ccccc1F)c1ccc2ccccc2n1,-3,0,58*,-5
CN1CCN(c2nc(-c3ccccc3)cs2)CC1,-1,0,-35,12
COc1cc(C2CC(c3c(O)ccc4ccccc34)=NN2)ccc1O (configuration not stated),-6,0,61*,-1
COc1ccc2c(c1)CC/C(=C\c1cccn1C)C2=O,-7,0,46*,15
Cc1cc(Cl)ccc1NC(=O)CCC(=O)N/N=C/c1c[nH]c2ccccc12,0,1,11,17
CCOc1ccc(-c2cc(C(=O)N/N=C(\C)c3cccc(OC)c3)[nH]n2)cc1,-1,0,52*,-1
COc1ccc(CCNC(=O)C2CCCN2c2nn3c(=O)cc(C)nc3s2)cc1OC (configuration not stated),1,0,7,6
CCN(CC)S(=O)(=O)c1cccc(C(=O)Nc2nc(COc3ccccc3)cs2)c1,1,0,32*,2
C/C(=N\Nc1cc(-n2cc(C)cn2)ncn1)c1ccccc1,0,0,-10,4
Cc1cc2nnc(SCC(=O)NCc3ccco3)n2c2ccccc12,-3,0,48*,-5
Cc1ccc(NC(=O)CCCCCC2NC(=O)NC2C)cc1 (configuration not stated),1,-1,-11,99*
Cc1ccc2nc(-c3cccc(N)c3)oc2c1,-10,1,46*,20
COc1ccccc1N1C(=O)CN(S(C)(=O)=O)CC1(C)C(=O)NC1CCCCCC1 (configuration not stated),-3,0,-15,-5
Cc1nn(C)c(C)c1-c1cc(NCCc2ccc(O)cc2)nc(N)n1,3,0,37*,10
CCC(Nc1ccccc1)C(=O)N/N=C/c1cc(OC)cc([N+](=O)[O-])c1O (configuration not stated),0,-1,4,8
COC(=O)c1c(NC(=O)c2ccc(OC)c(OC)c2)sc2c1CCC(C)C2 (configuration not stated),0,0,0,4
